Measured values as given in PubChem BioAssay (NCATS).
Records with an inconclusive call do not appear. The source made the active and inactive calls. Unless noted, calls come from the whole dose curve; as a rule, active = well fitted curve in the direction sought with a large enough effect; inconclusive = small, poorly fitted or top-dose-only effect, or another doubt; inactive = no such curve, though single readings can be large; an effect the other way counts as inactive or inconclusive.

What was measured:
[1] = Cell Viability - BJ (AID 421; calls by dose curve;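 note: potency is the fitted concentration of half-maximal effect; cells exposed to compound for 40 hours at 37 °C before readout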); details: BJ fibroblast viability, qHTS
Procedure, shortened: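 Cytotoxicity as drop in intracellular ATP (CellTiter-Glo, 20 min RT) after 40 hr compound exposure of BJ fibroblasts at 37 °C. Titrations scaled between DMSO and 100 uM tamoxifen, Hill-fitted for AC50.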

[2] = Cell Viability - Jurkat (AID 426;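 active = dose-dependent loss of cell ATP signal giving a full or clear fitted curve, ranked by lower potency value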; note: potency is the fitted concentration of half-maximal effect); details: qHTS
Procedure, shortened: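 Luminescent ATP read-out (CellTiter-Glo, 20 min at room temperature) after 40 hr compound exposure at 37 °C of Jurkat E6-1 cells, 5000/well. Decreased ATP taken as cytotoxicity; AC50 from standard Hill equation.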

[3] = Cell Viability - Hek293 (AID 427;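 active = compounds whose dose-response curve shows a full or clear partial loss of cell viability, called from curve shape rather than a numeric limit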;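 note: potency is the fitted concentration of half-maximal effect; cells exposed to compound for 40 hours at 37 °C before reading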); details: qHTS
Procedure, shortened: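 Luminescent ATP content (CellTiter-Glo, 20 min at room temperature) was measured after a 40 hr, 37 °C compound exposure of HEK293 cells. AC50 values came from Hill-equation fits of qHTS concentration-response data normalized to DMSO and 100 uM tamoxifen.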

[4] = Cell Viability - HepG2 (AID 433; calls by dose curve;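 note: potency is the fitted concentration of half-maximal effect; potency for ATP loss meaning cytotoxicity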); details: qHTS
Procedure, shortened: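 In this qHTS format, a 40 h, 37 °C compound incubation of HepG2 cells in complete medium precedes a 20 min CellTiter-Glo step at room temperature. Tamoxifen and doxorubicin serve as positive controls; Hill-equation fits yield AC50.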

[5] = Cell Viability - SK-N-SH (AID 435; calls by dose curve; note: potency is the fitted concentration of half-maximal effect); details: SK-N-SH neuroblastoma cell viability qHTS
Procedure, shortened: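 Human neuroblastoma line, 40 h exposure at 37 °C, ATP quantified via luciferase luminescence; DMSO and 100 uM tamoxifen define 0 and 100% inhibition for AC50 fitting.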

[6] = biological target: Mitogen-activated protein kinase 10 (Mus musculus) (UniProt Q61831); assay: JNK3 AlphaScreen Assay (AID 530; active = well fitted curve in either direction with a large enough effect, not every such curve was filed as active;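 note: kinase came from lysate of stimulated human HepG2 cells; signal reports phosphorylation of biotinylated GST-cJun 1-79 at Ser73 with 10 µM ATP; % is set by controls: 0 for no effect and ±100 for the full control effect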); details: JNK3 lysate, c-Jun phosphorylation; series mostly up to 57.1 µM
Procedure, shortened: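 HepG2 lysate (IL-1b/TNFa pre-activated) + biotin-GST-cJun 1-79 + anti-pSer73 cJun; cpd titration, 15 min RT; ATP 10 uM start; Tris pH 7.6, MgCl2, DTT, vanadate; beads in EDTA buffer; AlphaScreen.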

[7] = Cell Viability - N2a (AID 540); details: N2a mouse neuroblastoma cell viability; activity change, negative = cytotoxicity: at 92.2 µM (top of the series);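 note: plate controls were DMSO alone for no effect and tamoxifen control for full effect; nearly all actives have a fitted effect of over 45% in size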
Procedure, shortened: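 N2a mouse neuroblastoma, 1500 cells/well, 5 hr settle; compound 40 hr, 37 °C; CellTiter-Glo 20 min RT; luminescence; Hill-fit AC50.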

[8] = Cell Viability - NIH 3T3 (AID 541); details: NIH 3T3 cell viability, qHTS; activity change, negative = cytotoxicity: at 92.2 µM (top of the series);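 note: plate controls were DMSO alone for no effect and tamoxifen positive control for full effect; nearly all actives have a fitted effect of over 25% in size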
Procedure, shortened: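 qHTS format; 40 hr compound exposure, 37 °C; CellTiter-Glo luminescence (cellular ATP) read-out after 20 min at RT. Decrease in ATP = cytotoxicity; AC50 from standard Hill fit.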

[9] = Cell Viability - HUV-EC-C (AID 542); details: HUV-EC-C endothelial cell viability, qHTS; series mostly up to 92.2 µM; note: % is set by controls: 0 for no effect and ±100 for the full control effect; nearly all actives have a fitted effect of over 35% in size
Procedure, shortened: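 Luminescent ATP read-out (CellTiter-Glo, 20 min room temperature) after 40 hr compound treatment of HUV-EC-C cells at 37 °C. Concentration-response data fitted with the standard Hill equation to give AC50; tamoxifen and doxorubicin served as positive controls.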

[10] = Cell Viability - H-4-II-E (AID 543); details: H-4-II-E rat hepatoma viability; series mostly up to 92.2 µM; note: % is set by controls: 0 for no effect and ±100 for the full control effect; nearly all actives have a fitted effect of over 35% in size
Procedure, shortened: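 qHTS, rat hepatoma H-4-II-E, 1500 cells/well; 40 hr compound exposure, 37 °C; CellTiter-Glo ATP luminescence after 20 min RT; AC50 by standard Hill fit.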

[11] = Cell Viability - SH-SY5Y (AID 544); details: SH-SY5Y neuroblastoma cell viability; viability change, negative = cytotoxic: at 92.2 µM (top of the series); note: nearly all actives have a fitted effect of over 55% in size
Procedure, shortened: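 SH-SY5Y, 1500 cells/well, 5 hr pre-incubation 37 °C; cpd 40 hr 37 °C; CellTiter-Glo 20 min RT; luminescence (ATP) read. qHTS concentration-response, Hill fit → AC50. Tamoxifen, doxorubicin as positive controls.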

[12] = Cell Viability - Renal Proximal Tubule (AID 545); details: renal proximal tubule cells viability, primary cells of rat origin; series mostly up to 91.7 µM; note: nearly all actives have a fitted effect of over 40% in size
Procedure, shortened: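 In this qHTS format, normal rat kidney-derived proximal tubule cells in complete culture medium receive compound titrations, then sit 40 hours at 37 °C before luciferase-based ATP quantitation; potency is reported as AC50 from concentration-response curves.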

[13] = Cell Viability - Mesenchymal (AID 546); details: mesenchymal cells viability, qHTS; series mostly up to 91.7 µM;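 note: cells exposed to compound for 40 hours before reading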
Procedure, shortened: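 Human renal mesenchymal cells (glomerulus-derived), 1000 cells/well, 5 hr 37 °C pre-incubation; compound 40 hr, 37 °C; CellTiter-Glo, 20 min RT; luminescence; AC50 via Hill equation.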

[14] = Cellular Toxicity (caspase-3) HepG2 (AID 654); details: HepG2 caspase-3 activation, luminescence; series mostly up to 92.2 µM;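 note: cells exposed to compound for 16 hours before reading; 0% = DMSO alone and 100% = caspase signal from 100 µM tamoxifen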
Procedure, shortened: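 Luminescent Caspase-Glo 3/7 readout after 16 hr compound exposure of human hepatocellular carcinoma HepG2 cells at 37 °C; qHTS concentration-response, normalized DMSO = 0%, 100 uM tamoxifen = 100%; AC50 by standard Hill equation.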

[15] = Cellular Toxicity (caspase-3) Jurkat (AID 655); details: Jurkat caspase-3 activation, luminescence; caspase-3 activation: at 92.2 µM (top of the series), DMSO = 0%, tamoxifen = 100%;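 note: cells exposed to compound for 16 h at 37 °C before reading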
Procedure, shortened: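 qHTS in human Jurkat T-cell leukemia line: 16 hr compound treatment at 37 °C, caspase-3/7 activity measured by Caspase-Glo luminescence. AC50 derived from Hill equation.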

[16] = Cellular Toxicity (caspase-3) HUV-EC-C (AID 656); details: HUV-EC-C cells, caspase-3 activation (apoptosis), vehicle = 0, 100 µM tamoxifen = 100%; series mostly up to 92.2 µM;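 note: cells exposed to compound for 16 h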
Procedure, shortened: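 Concentration-dependent caspase 3/7 induction was assessed in HUV-EC-C cells exposed for 16 hours. Data scaled between DMSO and tamoxifen (100 uM) controls.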

[17] = Cellular Toxicity (caspase-3) SHSY5Y (AID 657); details: SH-SY5Y caspase-3 activation, DMSO zero, 10 µM staurosporine = 100%; series mostly up to 91.7 µM;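 note: cells exposed to compound for 16 hours at 37 °C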
Procedure, shortened: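 Readout: caspase-cleaved peptide-aminoluciferin substrate driving luciferase light in SH-SY5Y neuroblastoma cells after 16 h treatment. Response normalized to DMSO and 10 uM staurosporine controls.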

[18] = Cellular Toxicity (caspase-3) BJ (AID 658); details: BJ fibroblasts, luminescence, normalized: DMSO 0%, staurosporine 100%; series mostly up to 91.7 µM
Procedure, shortened: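 qHTS, BJ fibroblasts, 1000 cells/well; 5 hr preincubation, 16 hr compound, 37 °C; Caspase-Glo 3/7 reagent, 1 hr RT; luminescence. DMSO = 0%, 10 uM staurosporine = 100%. Hill-equation AC50.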

[19] = Cellular Toxicity (caspase-3) MRC-5 (AID 659); details: MRC-5 cells, luminescence, normalized: DMSO 0%, 10 µM staurosporine 100%; series mostly up to 91.7 µM;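 note: cells exposed to compound for 16 h at 37 °C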
Procedure, shortened: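 MRC-5 fibroblasts, 1500/well; 16 h cpd, 37 °C; Caspase-Glo 3/7, 1 h RT; lumi read. Norm: DMSO = 0%, 10 uM staurosporine = 100%. Hill-fit AC50 from qHTS conc-response.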

[20] = Cell Viability - MRC5 (AID 434; calls by dose curve;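 note: potency is the fitted concentration of half-maximal effect; potency reflects cytotoxicity seen as loss of intracellular ATP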); details: MRC5 lung fibroblast viability, qHTS
Procedure, shortened: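 ATP luminescence read-out (CellTiter-Glo, 20 min RT) after 40 hr, 37 °C compound exposure of 1500 MRC5 cells/well. Data normalized to DMSO (basal) and 100 uM tamoxifen (100% inhibition); AC50 from standard Hill equation.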

C[C@@H]1O[C@@H](O[C@@H]2[C@@H](O)[C@H](OCCc3ccc(O)c(O)c3)O[C@H](CO[C@@H]3O[C@H](CO)[C@@H](O)[C@H](O)[C@H]3O)[C@H]2OC(=O)/C=C/c2ccc(O)c(O)c2)[C@H](O)[C@H](O)[C@H]1O
inactive: Potency [1] > 92 µM | Potency [2] > 92 µM | Potency [3] > 92 µM | Potency [4] > 92 µM | Potency [5] > 92 µM | outcome [6] | activity change, negative = cytotoxicity [7] -12.1% | Potency [8] | Potency [9] | Potency [10] | Potency [11] | Potency [12] | Potency [13] | Potency [14] | caspase-3 activation [15] -3.29% | outcome [16] | outcome [17] | outcome [18] | outcome [19]

Cc1ccccc1C(N)=O
inactive: Potency [1] > 92 µM | Potency [2] > 92 µM | Potency [3] > 92 µM | Potency [4] > 92 µM | Potency [5] > 92 µM | outcome [6] | activity change, negative = cytotoxicity [7] -9.85% | Potency [8] | Potency [9] | Potency [10] | Potency [11] | Potency [12] | Potency [13] | Potency [14] | caspase-3 activation [15] 1.13% | outcome [16] | outcome [17] | outcome [18] | outcome [19]

CN(C)c1cccc(O)c1
inactive: Potency [1] > 92 µM | Potency [2] > 92 µM | Potency [3] > 92 µM | Potency [4] > 92 µM | Potency [20] > 92 µM | activity change, negative = cytotoxicity [7] -1.51% | Potency [8] | Potency [9] | Potency [10] | Potency [11] | Potency [12] | Potency [13] | Potency [14] | caspase-3 activation [15] -0.572% | outcome [16] | outcome [17] | outcome [18] | outcome [19]

CCCCOCCOCCSC#N
inactive: Potency [1] > 92 µM | Potency [2] > 92 µM | Potency [3] > 92 µM | Potency [4] > 92 µM | Potency [5] > 92 µM | outcome [6] | activity change, negative = cytotoxicity [7] 0.328% | Potency [8] | Potency [9] | Potency [10] | Potency [11] | Potency [12] | Potency [13] | Potency [14] | caspase-3 activation [15] 1.11% | outcome [16] | outcome [17] | outcome [18] | outcome [19]

O=C(O)c1ccccc1[N+](=O)[O-]
inactive: Potency [1] > 92 µM | Potency [2] > 92 µM | Potency [3] > 92 µM | Potency [4] > 92 µM | Potency [20] > 92 µM | activity change, negative = cytotoxicity [7] 4.07% | Potency [9] | Potency [10] | Potency [11] | Potency [13] | Potency [14] | outcome [16] | outcome [17] | outcome [18] | outcome [19]

CC(N)CN (stereo unspecified)
inactive: Potency [1] > 92 µM | Potency [2] > 92 µM | Potency [3] > 92 µM | Potency [4] > 92 µM | Potency [5] > 92 µM | outcome [6] | activity change, negative = cytotoxicity [7] 3.26% | Potency [8] | Potency [9] | Potency [10] | Potency [11] | Potency [12] | Potency [13] | Potency [14] | caspase-3 activation [15] 2.43% | outcome [16] | outcome [17] | outcome [18] | outcome [19]

CCCCC=O
inactive: Potency [1] > 92 µM | Potency [2] > 92 µM | Potency [3] > 92 µM | Potency [4] > 92 µM | Potency [5] > 92 µM | outcome [6] | activity change, negative = cytotoxicity [7] 4.71% | Potency [8] | Potency [9] | Potency [10] | Potency [11] | Potency [12] | Potency [13] | Potency [14] | outcome [16] | outcome [17] | outcome [18] | outcome [19]

CC(C)c1ccccc1
inactive: Potency [1] > 92 µM | Potency [2] > 92 µM | Potency [3] > 92 µM | Potency [4] > 92 µM | Potency [20] > 92 µM | outcome [6] | activity change, negative = cytotoxicity [7] -8.99% | Potency [9] | Potency [10] | Potency [11] | Potency [12] | Potency [13] | Potency [14] | caspase-3 activation [15] -0.787% | outcome [16] | outcome [17] | outcome [18] | outcome [19]

C=CC(=O)OCCCC
inactive: Potency [1] > 92 µM | Potency [2] > 92 µM | Potency [3] > 92 µM | Potency [4] > 92 µM | Potency [20] > 92 µM | activity change, negative = cytotoxicity [7] 10.3% | Potency [8] | Potency [9] | Potency [10] | Potency [11] | Potency [12] | Potency [13] | Potency [14] | caspase-3 activation [15] 0.501% | outcome [16] | outcome [17] | outcome [18] | outcome [19]

Cc1cc(C(=O)O)ccc1[N+](=O)[O-]
inactive: Potency [1] > 92 µM | Potency [2] > 92 µM | Potency [3] > 92 µM | Potency [4] > 92 µM | Potency [5] > 92 µM | outcome [6] | activity change, negative = cytotoxicity [7] 4.23% | Potency [8] | Potency [9] | Potency [10] | Potency [11] | Potency [12] | Potency [13] | caspase-3 activation [15] -1.06% | outcome [17] | outcome [18] | outcome [19]

Cc1ccc(C)c(O)c1
inactive: Potency [1] > 92 µM | Potency [2] > 92 µM | Potency [3] > 92 µM | Potency [4] > 92 µM | Potency [20] > 92 µM | outcome [6] | activity change, negative = cytotoxicity [7] 3.3% | Potency [8] | Potency [9] | Potency [10] | Potency [11] | Potency [13] | Potency [14] | caspase-3 activation [15] 0.228% | outcome [16] | outcome [17] | outcome [18] | outcome [19]

Cc1c(N)cccc1N
inactive: Potency [1] > 92 µM | Potency [2] > 92 µM | Potency [3] > 92 µM | Potency [4] > 92 µM | Potency [20] > 92 µM | activity change, negative = cytotoxicity [7] -3.84% | Potency [8] | Potency [9] | Potency [10] | Potency [11] | Potency [12] | Potency [13] | Potency [14] | caspase-3 activation [15] -0.535% | outcome [16] | outcome [17] | outcome [18] | outcome [19]
